Measurements reported in PubChem BioAssay (EPA / NIEHS).
Calls of active or inactive are those of the source. Rule for the calls: active = hit-call score of the fitted dose curve at least 0.9, where 1 is the maximum; inactive = score below 0.9.

How the values were obtained:
[1] = APR_HepG2_NuclearSize_72hr: Apredica 72-hour HepG2 Assay for Nuclear Size (AID 2282925); settings: high-content imaging, actives raise or lower the signal
How it was run: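 Nuclear size was read by high-content imaging of Hoechst 33342 stain after formaldehyde fixation. Compounds ran 72 h on HepG2 at 0.39 to 200 uM, with final DMSO 0.5% v/v. Curves fitted both directions relative to DMSO control.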

[2] = ATG_CRE_CIS: Attagene CIS-FACTORIAL HepG2 Assay for human cAMP Responsive Element (CRE) binding protein 3 (AID 2282926); settings: HepG2 CRE cis-reporter, Attagene multiplexed mRNA; actives raise or lower the signal
How it was run: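 Endogenous transcription factor activity read via CRE-regulated reporter transcripts in transfected HepG2 cells. After 24 h exposure, RNA was reverse-transcribed, amplified, fluorescently labelled and sized by capillary electrophoresis; gain or loss fitted against DMSO.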

[3] = target: CCAAT/enhancer-binding protein beta (Homo sapiens) (UniProt P17676); experiment: ATG_C_EBP_CIS: Attagene CIS-FACTORIAL HepG2 Assay for human CCAAT/Enhancer Binding Protein (C/EBP) beta (AID 2282927); settings: HepG2 Attagene cis-factorial transcription factor reporter; actives raise or lower the signal
How it was run: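 Changes in reporter mRNA, rather than exogenous chimeric receptor activity, reflect native C/EBP signalling in transfected HepG2 cells dosed for 24 h; transcripts are detected by RT-PCR and capillary electrophoresis.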

[4] = ATG_CMV_CIS: Attagene CIS-FACTORIAL HepG2 Assay for human CMV (Internal Marker) (AID 2282928); settings: HepG2 CMV promoter reporter, transcription factor profiling; actives raise or lower the signal;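 note: endpoint acts as a background internal control marker rather than a target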
How it was run: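 Bidirectional fits against DMSO are applied to reporter mRNA, read by RT-PCR with capillary electrophoresis, from HepG2 cells exposed 24 h. The endpoint serves as an internal CMV background marker within the cis-factorial reporter panel.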

[5] = ATG_DR4_LXR_CIS: Attagene CIS-FACTORIAL HepG2 Assay for human Liver X Receptor (LXR), DR4 submotif (AID 2282929); settings: HepG2 Attagene DR4 cis-reporter, mRNA transcription; actives raise or lower the signal
How it was run: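 After transient transfection with multiplexed cis-promoter reporter units, HepG2 cells received test chemicals for 24 h. Reporter mRNA induction, detected by fluorescence after RT-PCR and capillary electrophoresis, was scored relative to DMSO.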

[6] = target: Aryl hydrocarbon receptor (Homo sapiens) (UniProt P35869); experiment: ATG_Ahr_CIS: Attagene CIS-FACTORIAL HepG2 Assay for human Aryl Hydrocarbon Receptor (Ahr) (AID 2282930); settings: HepG2 AhR cis-factorial reporter transcription; actives raise or lower the signal
How it was run: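 HepG2, transient MRTU (cis) transfection, 24 h exposure. RNA → cDNA → PCR → 6-FAM primer extension → HpaI 2 h 37 C → CE. Fit: bidirectional, DMSO baseline.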

[7] = ATG_AP_1_CIS: Attagene CIS-FACTORIAL HepG2 Assay for human Activator Protein 1 (AP-1) (AID 2282931); settings: HepG2 Attagene cis-factorial AP-1 reporter mRNA; actives raise or lower the signal
How it was run: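 After 24 h incubation with test chemical, RNA from transfected HepG2 cells was reverse-transcribed, amplified, fluorescently labelled and digested before capillary electrophoresis. Reporters were driven by cis-regulatory promoters; activity fitted bidirectionally versus DMSO.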

[8] = ATG_AP_2_CIS: Attagene CIS-FACTORIAL HepG2 Assay for human Activator Protein 2 (AP-2) (AID 2282932); settings: HepG2 AP-2 cis-reporter, Attagene transcription factor profiling; actives raise or lower the signal
How it was run: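 Transiently transfected HepG2 cells are exposed to chemical for 24 h. Reporter transcripts are then measured as fluorescence following RT-PCR and capillary separation, and gain- or loss-of-signal is fitted relative to DMSO.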

[9] = target: Retinoic acid receptor alpha (Homo sapiens) (UniProt P10276); experiment: ATG_DR5_RAR_CIS: Attagene CIS-FACTORIAL HepG2 Assay for human Retinoic Acid Receptor Alpha (RARE), DR5 submotif (AID 2282934); settings: HepG2 Attagene cis-factorial RARE DR5 reporter, mRNA; actives raise or lower the signal;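 for AC50: reporter responds to endogenous RAR alpha beta and gamma in HepG2 not RARA alone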
How it was run: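 HepG2, transient cis-reporter transfection, 24 h exposure. mRNA readout: RT-PCR, FAM label, HpaI cut, capillary electrophoresis. DMSO baseline, gain/loss fitting.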

[10] = ATG_BRE_CIS: Attagene CIS-FACTORIAL HepG2 Assay for human Bone Morphogenetic Protein (BMP) Response Element (BRE) (AID 2282933); settings: HepG2 BMP response element reporter, Attagene transcription factor profiling; actives raise or lower the signal
How it was run: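 Endogenous transcription factor activity at a BMP response element was monitored in transfected HepG2 cells 24 h after dosing. Fluorescent RT-PCR products were resolved by capillary electrophoresis, and activity was fitted in both directions versus DMSO.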

Measured: AC50

Chain of Retinoic acid receptor alpha (Homo sapiens) (P10276 whole entry, looked up): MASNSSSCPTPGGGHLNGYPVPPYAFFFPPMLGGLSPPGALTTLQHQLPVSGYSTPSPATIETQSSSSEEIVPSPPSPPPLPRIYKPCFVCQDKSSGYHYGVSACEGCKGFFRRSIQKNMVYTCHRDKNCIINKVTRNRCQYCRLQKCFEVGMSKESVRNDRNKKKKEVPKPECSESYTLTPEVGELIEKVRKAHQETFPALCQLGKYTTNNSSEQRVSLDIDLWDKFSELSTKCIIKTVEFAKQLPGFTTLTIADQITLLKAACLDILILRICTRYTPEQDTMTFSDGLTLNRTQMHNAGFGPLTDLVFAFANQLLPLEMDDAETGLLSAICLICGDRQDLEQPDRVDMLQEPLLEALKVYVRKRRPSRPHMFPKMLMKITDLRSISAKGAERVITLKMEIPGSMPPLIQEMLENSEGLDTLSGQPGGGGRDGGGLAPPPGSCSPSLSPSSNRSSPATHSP
Chain of Aryl hydrocarbon receptor (Homo sapiens) (P35869 whole entry, looked up): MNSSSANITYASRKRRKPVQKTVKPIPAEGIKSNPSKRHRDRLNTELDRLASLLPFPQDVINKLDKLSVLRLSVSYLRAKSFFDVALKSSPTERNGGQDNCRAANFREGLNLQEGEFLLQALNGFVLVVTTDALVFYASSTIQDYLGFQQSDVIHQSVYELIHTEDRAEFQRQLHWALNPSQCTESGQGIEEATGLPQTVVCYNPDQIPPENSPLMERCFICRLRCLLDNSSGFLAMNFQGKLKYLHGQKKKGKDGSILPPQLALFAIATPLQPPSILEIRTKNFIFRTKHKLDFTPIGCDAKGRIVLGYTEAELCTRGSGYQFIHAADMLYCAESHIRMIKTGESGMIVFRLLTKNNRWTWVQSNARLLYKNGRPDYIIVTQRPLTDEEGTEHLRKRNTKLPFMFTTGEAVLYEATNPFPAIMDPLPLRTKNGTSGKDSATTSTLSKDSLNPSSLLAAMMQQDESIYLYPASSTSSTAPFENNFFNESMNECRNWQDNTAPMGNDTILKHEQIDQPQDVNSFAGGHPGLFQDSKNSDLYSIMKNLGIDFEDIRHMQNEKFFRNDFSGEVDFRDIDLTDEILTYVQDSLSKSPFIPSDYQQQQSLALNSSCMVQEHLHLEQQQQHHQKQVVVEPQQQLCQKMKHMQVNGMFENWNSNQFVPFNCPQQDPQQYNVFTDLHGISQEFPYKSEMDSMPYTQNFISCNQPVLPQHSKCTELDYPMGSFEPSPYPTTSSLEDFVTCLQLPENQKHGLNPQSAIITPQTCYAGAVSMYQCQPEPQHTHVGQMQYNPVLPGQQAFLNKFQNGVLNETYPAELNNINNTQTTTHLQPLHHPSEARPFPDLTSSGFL
Chain of CCAAT/enhancer-binding protein beta (Homo sapiens) (P17676 whole entry, looked up): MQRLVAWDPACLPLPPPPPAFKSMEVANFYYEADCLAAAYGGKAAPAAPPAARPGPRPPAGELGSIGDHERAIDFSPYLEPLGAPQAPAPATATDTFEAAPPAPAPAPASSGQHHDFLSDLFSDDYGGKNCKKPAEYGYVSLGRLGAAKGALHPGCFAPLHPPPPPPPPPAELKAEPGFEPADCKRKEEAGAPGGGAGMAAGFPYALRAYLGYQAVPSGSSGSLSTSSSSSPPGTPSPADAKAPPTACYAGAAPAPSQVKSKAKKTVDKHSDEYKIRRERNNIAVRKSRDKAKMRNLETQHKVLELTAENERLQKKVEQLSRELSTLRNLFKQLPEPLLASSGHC

CCNC(=O)NC(=O)C(C#N)=NOC
not listed: [10]
inactive: all other assays above

Cn1c(-c2ccccc2)cc(-c2ccccc2)[n+]1C
not listed: [10]
inactive: all other assays above

Nc1c(Cl)c(F)nc(OCC(=O)O)c1Cl
not listed: [7]
inactive: all other assays above

O=P(O)(O)CCCl
not listed: [7] | [10]
inactive: all other assays above

CC(C)N1C(=O)N(c2ccccc2)CSC1=NC(C)(C)C
not listed: [9]
inactive: all other assays above

C=C(C)CN(CC)c1c([N+](=O)[O-])cc(C(F)(F)F)cc1[N+](=O)[O-]
active: [5] 50 µM | [9] 18.4 µM
not listed: [7] | [10]
inactive: all other assays above

Cc1cnc(C2=NC(C)(C(C)C)C(=O)N2)c(C(=O)O)c1 (configuration not stated)
active: [9] 35.4 µM
not listed: [10]
inactive: all other assays above

CC1(C)CCC(=Cc2ccc(Cl)cc2)C1(O)Cn1cncn1 (configuration not stated)
active: [9] 18.8 µM
not listed: [7]
inactive: all other assays above

CO/N=C(/C1=NOCCO1)c1ccccc1Oc1ncnc(Oc2ccccc2Cl)c1F
active: [2] 0.858 µM | [3] 0.794 µM | [10] 0.918 µM
inactive: [1] | [4] | [5] | [8]

Cc1c(COC(=O)[C@@H]2[C@H](/C=C(\Cl)C(F)(F)F)C2(C)C)cccc1-c1ccccc1
active: [4] 11.3 µM
not listed: [7] | [10]
inactive: all other assays above

CC(C)Nc1nc(Cl)nc(NC(C)C)n1
not listed: [9]
inactive: all other assays above

COC(=O)c1c(C(F)F)nc(C(F)(F)F)c(C2=NCCS2)c1CC(C)C
active: [2] 9.92 µM | [3] 0.682 µM | [5] 26.2 µM | [6] 50 µM | [10] 50 µM
inactive: [1] | [4] | [8] | [9]

Cc1ccc(N=CN(C)C=Nc2ccc(C)cc2C)c(C)c1
not listed: [10]
inactive: all other assays above

CNC(=O)N(C)c1nnc(C(C)(C)C)s1
not listed: [10]
inactive: all other assays above

CC1(C)CON(Cc2ccccc2Cl)C1=O
not listed: [7] | [10]
inactive: all other assays above

O=C1C2CC=CCC2C(=O)N1SC(Cl)(Cl)Cl (configuration not stated)
not listed: [7]
inactive: all other assays above

COCC(C)N(C(=O)CCl)c1c(C)csc1C (configuration not stated)
active: [2] 1.83 µM
not listed: [9] | [10]
inactive: all other assays above

CC(C)NC(=O)N1CC(=O)N(c2cc(Cl)cc(Cl)c2)C1=O
active: [6] 4.87 µM
not listed: [3] | [9] | [10]
inactive: all other assays above

C=CCOC(=O)C(C)(C)OC(=O)c1cc(-n2c(=O)cc(C(F)(F)F)n(C)c2=O)ccc1Cl
active: [2] 13.3 µM
not listed: [3] | [9] | [10]
inactive: all other assays above

CCN(CC)C(=O)C(C)Oc1cccc2ccccc12 (configuration not stated)
active: [2] 2.24 µM | [6] 14.9 µM | [10] 14.4 µM
not listed: [3] | [9]
inactive: all other assays above

CCOC(=O)C(C)OC(=O)c1cc(Oc2ccc(C(F)(F)F)cc2Cl)ccc1[N+](=O)[O-] (configuration not stated)
active: [6] 14.7 µM
not listed: [7] | [10]
inactive: all other assays above

CCNP(=S)(OC)O/C(C)=C/C(=O)OC(C)C (configuration not stated)
active: [5] 50 µM | [6] 13.6 µM | [9] 13.6 µM
not listed: [7]
inactive: all other assays above

COc1cc(OC)nc(NC(=O)NS(=O)(=O)c2ncccc2OCC(F)(F)F)n1
not listed: [7] | [9] | [10]
inactive: all other assays above
